Sampled rows, rich in hits. Any-hit rate of the full collection: about 8.9%.
IMPase Li inh: membrane-permeable IMPase blocker, potentiated with lithium. 0.35% of 210,000 active. AID 1457. Potency, µM (highest dose often 59.4 µM), actives largely listed as inhibitors. CHO-M1 cells, IP1 TR-FRET (IP-One), carbachol + lithium;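 note: IP1 builds up when IMPase is blocked and the TR-FRET signal falls; nearly all actives have a fitted effect of over 50% in size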
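IP1 accumulation measured by competitive TR-FRET in lysed CHO-M1 cells after 30 min compound exposure at 37C, with a small lithium addition to potentiate weak responses. Hill-equation AC50 from ratio and donor-channel data.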
12-hLO inh: 12-hLO (ALOX12) enzyme inhibition. purified 12-hLO, xylenol orange hydroperoxide absorbance. 0.12% of 150,000 active. Potency, µM (highest dose often 57.1 µM), actives largely listed as inhibitors. P18054; note: nearly all actives have a fitted effect of over 55% in size
Target sequence (P18054 whole entry, looked up): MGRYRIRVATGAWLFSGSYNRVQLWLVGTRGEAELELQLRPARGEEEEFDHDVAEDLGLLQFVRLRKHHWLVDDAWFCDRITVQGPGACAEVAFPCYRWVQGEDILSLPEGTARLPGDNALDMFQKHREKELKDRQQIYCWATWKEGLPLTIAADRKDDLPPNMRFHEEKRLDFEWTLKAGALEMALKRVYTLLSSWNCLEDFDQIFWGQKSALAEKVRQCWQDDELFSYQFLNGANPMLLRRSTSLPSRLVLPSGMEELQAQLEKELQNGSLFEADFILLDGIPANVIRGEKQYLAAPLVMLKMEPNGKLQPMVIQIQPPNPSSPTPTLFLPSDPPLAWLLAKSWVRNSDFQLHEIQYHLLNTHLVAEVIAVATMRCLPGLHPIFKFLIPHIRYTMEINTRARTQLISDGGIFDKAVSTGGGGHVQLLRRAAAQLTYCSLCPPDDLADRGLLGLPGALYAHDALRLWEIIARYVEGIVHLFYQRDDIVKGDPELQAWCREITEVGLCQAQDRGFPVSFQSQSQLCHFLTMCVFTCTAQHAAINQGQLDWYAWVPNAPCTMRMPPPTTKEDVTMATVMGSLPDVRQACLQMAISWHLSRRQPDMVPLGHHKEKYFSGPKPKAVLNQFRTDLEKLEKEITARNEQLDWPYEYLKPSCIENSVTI
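Hydroperoxide formation by human 12-lipoxygenase from 40 uM arachidonic acid was followed colorimetrically via ferric-xylenol orange complex, using the 573/405 nm absorbance ratio. Enzyme concentration was 150 nM, with 30 min reaction at room temperature.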
IMPase inh: cell-permeable inhibitors of inositol monophosphatase (IMPase); P97697; inhibition (IP1 accumulation), % at 46.1 µM; CHO-M1 cells, IP1 accumulation, HTRF TR-FRET ratio; 120,000 tested, under 10 active; active = well fitted curve in the direction sought with a large enough effect in the signal ratio, not every such curve was filed as active; inconclusive = small, poorly fitted or top-dose-only effect, or a change in a side signal; inactive = no such curve, though single readings can be large or run the other way; the % refers to the signal ratio;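 note: cells stimulated with carbachol in lithium chloride buffer; higher means more IMPase inhibition seen as more IP1 and lower FRET ratio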
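In this qHTS, compounds (final up to 46 uM) act on CHO-M1 cells that are then activated through the M1 receptor with carbachol, in pH 7.4 buffer containing 50 mM LiCl, for 30 min. IP1 accumulation is quantified by the IP-One immunoassay.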
ALDH1A1 block: blocks purified human ALDH1A1 activity; Purified ALDH1A1, NADH fluorescence, propionaldehyde substrate; AID 1030; Potency, µM (highest dose often 75.3 µM), usual class: inhibitors; P00352; 7.3% of 220,000 active; active = well fitted inhibition curve with a large enough effect, not every such curve was filed as active; inconclusive = small, poorly fitted or top-dose-only effect, or another doubt; inactive = no such curve, though single readings can be large or run the other way
NPSR antag: antagonists of human neuropeptide S receptor cAMP signaling | Q6W5P4 | CHO-NPSR cells, cAMP TR-FRET, antagonist mode | Potency, µM (top dose mostly 38.3 µM), usual class: inhibitors | 1% of 220,000 active; note: nearly all actives have a fitted effect of over 50% in size
HPGD block: inhibitors of human 15-hydroxyprostaglandin dehydrogenase (HPGD) | 4.3% of 150,000 active | Potency, µM, usual class: inhibitors | purified HPGD, NADH fluorescence kinetic, PGE2 substrate | AID 894 | P15428; active = well fitted inhibition curve with a large enough effect, not every such curve was filed as active; inconclusive = small, poorly fitted or top-dose-only effect, or another doubt; inactive = no such curve, though single readings can be large or run the other way
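NADH formation kinetics: reaction with 30 uM PGE2 and 1 mM NAD+ (final), 20 nM enzyme, Tris-HCl pH 8 with Tween 20, after 15 min compound preincubation at room temperature. Fluorescence change, last versus first of five reads.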
A number is an active result; . = inactive; ? = inconclusive; / = no result shown; [ ] = remark or other dose. Unless noted, calls come from the whole dose curve; as a rule, active = well fitted curve in the direction sought with a large enough effect; inconclusive = small, poorly fitted or top-dose-only effect, or another doubt; inactive = no such curve, though single readings can be large; an effect the other way counts as inactive or inconclusive.

SMILES | IMPase Li inh | 12-hLO inh | IMPase inh | ALDH1A1 block | NPSR antag | HPGD block
CCOC(=O)c1ccc(NC(=O)CSc2nnc(CNc3ccc(OC)cc3)n2C)cc1 | . | . | . | 13µM | .[7.67 µM] | .
Cc1ccc2nc(SCC(=O)NCC3CCCO3)c(C#N)cc2c1 (configuration not stated) | ? | . | . | . | ? | 6.31µM
c1ccc(Cn2nnnc2CN2CCN(c3ncccn3)CC2)cc1 | . | . | . | 11µM | . | .
CCN(CC)c1cccc(OC2=NS(=O)(=O)c3ccccc32)c1 | / | . | . | 22µM | . | /
Cc1c(NC(=O)C(C)OC(=O)CNC(=O)c2ccc(C(C)(C)C)cc2)c(=O)n(-c2ccccc2)n1C (configuration not stated) | . | . | . | . | . | .
CCOc1ccc2ccccc2c1C1NC(=S)N(C)C(C)=C1C(=O)OC (configuration not stated) | . | / | / | . | . | /
Cc1cc(C)cc(N(CC(=O)Nc2ccccc2-c2ccccc2)S(=O)(=O)c2ccccc2)c1 | . | . | . | . | . | 10µM
COc1cc(/C=C2/S/C(=N/S(=O)(=O)c3ccccc3)NC2=O)c([N+](=O)[O-])cc1OC | . | . | . | . | . | 5.01µM
C/C=C/Cn1c(N(C)Cc2ccccc2)nc2c1c(=O)[nH]c(=O)n2C | . | . | . | . | . | .
Cc1csc(SCc2nc3scc(-c4ccccc4)c3c(=O)[nH]2)n1 | . | / | / | ? | . | /
O=C(c1ccco1)N1CCN(c2ncnc3sc4c(c23)CCC4)CC1 | . | . | . | 10µM | .[7.67 µM] | 32µM
C=CCn1c(SCc2nc3ccccc3c(=O)[nH]2)nnc1-c1cc2cc(Cl)ccc2o1 | ? | . | . | ? | . | ?
COc1ccc(C(=O)N2CCN(c3cccc(Cl)c3)CC2)cc1 | . | . | . | . | . | .
Fc1ccc(Br)cc1C1C=C(c2cccnc2)Nc2ncnn21 (configuration not stated) | . | . | . | . | . | .
N#C/C(=C\c1cccc(Cl)c1)C(=O)c1ccccc1 | / | / | / | 0.71µM | . | /
COc1cccc(CNc2ncn[nH]2)c1OCc1ccc(F)cc1 | . | / | / | 28µM | . | /
CCc1ccc(OC2=NS(=O)(=O)c3ccccc32)cc1 | . | / | / | . | . | /
O=[N+]([O-])c1cc(Cl)c(O)c2ncccc12 | . | / | / | ? | . | /
COc1ccccc1C(=O)O/N=C(\N)c1ccc(Cl)cc1 | . | . | . | . | . | .
COc1ccc(S(=O)(=O)N=Nc2c(O)[nH]c3ccccc23)cc1 | . | / | / | 25.1µM | . | /
Cc1ccc(-c2nnc(SCC(=O)Nc3ccccc3N3CCOCC3)o2)cc1 | . | . | . | . | . | .
Cc1noc(C)c1COc1cccc(C(=O)NCCc2c[nH]c3ccccc23)c1 | . | / | / | . | . | /
CCOC(=O)C(=O)N(CC)C1CCS(=O)(=O)C1 (configuration not stated) | / | / | / | . | . | /
Cc1cc(C)n(CCc2nc(-c3ccc(C)o3)cs2)n1 | . | . | . | 4µM | . | 25µM
O=C1CN(C(=O)OCc2ccccc2)c2ccccc2N1 | . | . | . | . | . | .
SMILES | IMPase Li inh | 12-hLO inh | IMPase inh | ALDH1A1 block | NPSR antag | HPGD block
O=C(c1ccccc1)N1CCN(c2ccc(Cl)cc2)CC1 | . | . | . | 14.1µM | . | .
COc1ccc(C(NC(=O)c2ccccc2F)NC(=O)c2ccccc2F)cc1 | . | . | . | . | . | .
CCOC(=O)C1(CCc2ccccc2)CCN(C(=O)c2ccoc2)CC1 | . | / | / | 25µM | . | /
CCn1ncc(CN2CCN(C(=O)Nc3ccccc3C(=O)OC)CC2)c1C | . | . | . | ? | . | .
S=C1NC(C23CC4CC(CC(C4)C2)C3)=CC(c2ccc3c(c2)OCO3)N1 (configuration not stated) | . | / | / | 2.5µM | . | /
COc1ccc(C(=O)Nc2nc3c(s2)Cc2cc(OC)ccc2-3)cc1 | . | . | . | 22µM | . | .
Cc1c(C#N)c(N=CN(C)C)c(C(=O)c2ccc(Br)cc2)n1-c1ccccc1 | . | . | . | 22µM | . | .
CC(=O)c1ccc(S(=O)(=O)Nc2cc3c(cc2C(C)=O)OCO3)cc1 | . | / | / | . | . | /
O=C(Nc1ccc(Cl)cc1)Nc1cc(S(=O)(=O)N2CCOCC2)ccc1N1CCCC1 | . | . | / | ? | . | ?

Screening results as filed in PubChem BioAssay.
